Data taken from PubChem BioAssay (Tox21).
Records with an inconclusive call do not appear. Activity calls are given as the source filed them. Unless noted, the call rests on the fitted dose curve; in most records, active means well fitted curve in the direction sought with a large enough effect in the repeat runs; inconclusive means weak or mixed curves; inactive means no such curve, though single readings can be large; an effect the other way counts as inactive or inconclusive.

What was measured:
[1] = qHTS assay to identify small molecule agonists of the hypoxia (HIF-1) signaling pathway (AID 1224846; active means well fitted activation curve with a large enough effect in the signal ratio in the repeat runs, not every such curve was filed as active; the % refers to the signal ratio)
Method in brief: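 Compounds added to ME-180 cells carrying hypoxia-response-element beta-lactamase reporter (0.5% dialyzed FBS, 5 h preplating), 17 h at 37C; agonist activity detected by CCF4-AM B/G FRET read-out.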

[2] = qHTS assay to identify small molecule agonists of H2AX - cell viability counter screen (AID 1224847; calls by dose curve; further: top concentration of the series differs between compounds; nearly all actives have a fitted effect of over 30% in size)
Method in brief: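 Wild-type CHO-K1 cells (10% FBS medium) were plated overnight at 37C, exposed to compounds at 15 concentrations for 3 hr at 37C (0.76% DMSO final), and viability was read as CellTiter-Glo luminescence after 30 min at room temperature.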

[3] = qHTS RealTime-Glo MT Cell Viability Assay in HepG2 cells - 24 hour (AID 1224867); further: nearly all actives have a fitted effect of over 50% in size
Method in brief: (§1)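 Compound treatment began 5 h after plating HepG2 cells (600/well) with NanoLuc luciferase and prosubstrate. Plates stayed at 37 C for 40 h; luminescence was captured at six time points, 0 h through 40 h.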

[4] = qHTS RealTime-Glo MT Cell Viability Assay in HEK293 cells - 32 hour (AID 1224868); further: top concentration of the series differs between compounds; nearly all actives have a fitted effect of over 50% in size
Method in brief: (§2)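 Quantitative high-throughput screen of the Tox21 10K library in HEK293: cells and RealTime-Glo reagents plated together, compound added at 5 h, luminescence monitored through 40 h at 37 C.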

[5] = A CellTox Green Cytotoxicity Assay to monitor cytotoxicity in HEK293 cells - 0 hour (AID 1224869); further: nearly all actives have a fitted effect of over 50% in size
Method in brief: (§3)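 Fluorescence from a DNA-binding dye excluded by viable cells was measured repeatedly in the same HEK293 wells (600 cells/well) during continuous compound exposure at 37 C. Each assay gives one read point: 0, 8, 16, 24, 32 or 40 h.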

[6] = qHTS RealTime-Glo MT Cell Viability Assay in HepG2 cells - 40 hour (AID 1224870); further: nearly all actives have a fitted effect of over 50% in size
Method in brief: (§4)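 HepG2 cells mixed with RealTime-Glo MT reagents (NanoLuc plus cell-permeant prosubstrate) were seeded at 600 cells/well, incubated 5 h at 37 C/5% CO2, then pinned with compounds in DMSO; nonlytic luminescence tracked viability during 40 h treatment.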

[7] = A CellTox Green Cytotoxicity Assay to monitor cytotoxicity in HEK293 cells - 40 hour (AID 1224871); further: nearly all actives have a fitted effect of over 45% in size
Method in brief: as §3

[8] = qHTS RealTime-Glo MT Cell Viability Assay in HEK293 cells - 16 hour (AID 1224872)
Method in brief: as §2

[9] = qHTS RealTime-Glo MT Cell Viability Assay in HepG2 cells - 8 hour (AID 1224873); further: nearly all actives have a fitted effect of over 55% in size
Method in brief: as §4

[10] = qHTS RealTime-Glo MT Cell Viability Assay in HEK293 cells - 40 hour (AID 1224874); conditions: RealTime-Glo luminescence; max response: active compounds read low; further: nearly all actives have a fitted effect of over 50% in size
Method in brief: (§5)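 Luminescence, which tracks viable cell number through reduction of the prosubstrate to a NanoLuc substrate, was read over continuous 37 C culture. Cells (600/well) were premixed with reagent and rested 5 h before 23 nL of compound in DMSO was pinned.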

[11] = A CellTox Green Cytotoxicity Assay to monitor cytotoxicity in HEK293 cells - 24 hour (AID 1224875); further: series mostly up to about 77 µM; nearly all actives have a fitted effect of over 45% in size
Method in brief: as §3

[12] = A CellTox Green Cytotoxicity Assay to monitor cytotoxicity in HepG2 cells - 16 hour (AID 1224876); further: nearly all actives have a fitted effect of over 45% in size
Method in brief: (§6)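 Real-time cytotoxicity: fluorescence of a cell-impermeant cyanine dye binding DNA of dead HepG2 cells, measured repeatedly (0–40 h) during compound exposure at 37 C. Cells seeded 600/well with reagent, dosed after 5 h.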

[13] = A CellTox Green Cytotoxicity Assay to monitor cytotoxicity in HepG2 cells - 24 hour (AID 1224878); further: nearly all actives have a fitted effect of over 45% in size
Method in brief: as §6

[14] = A CellTox Green Cytotoxicity Assay to monitor cytotoxicity in HepG2 cells - 40 hour (AID 1224879); further: nearly all actives have a fitted effect of over 40% in size
Method in brief: as §6

[15] = qHTS RealTime-Glo MT Cell Viability Assay in HEK293 cells - 0 hour (AID 1224880)
Method in brief: as §5

[16] = A CellTox Green Cytotoxicity Assay to monitor cytotoxicity in HEK293 cells - 32 hour (AID 1224881); further: nearly all actives have a fitted effect of over 40% in size
Method in brief: as §3

[17] = A CellTox Green Cytotoxicity Assay to monitor cytotoxicity in HepG2 cells - 0 hour (AID 1224882); further: nearly all actives have a fitted effect of over 35% in size
Method in brief: as §6

[18] = qHTS RealTime-Glo MT Cell Viability Assay in HepG2 cells - 32 hour (AID 1224877); further: nearly all actives have a fitted effect of over 55% in size
Method in brief: as §1
On the % scale 0 is the no-effect control and ±100 the full control effect.

NC(=O)CCl
inactive: outcome [1] | Potency [2] | Potency [3] | Potency [4] | Potency [5] | Potency [6] | Potency [7] | Potency [8] | Potency [9] | max response [10] 11.6% | Potency [11] | Potency [12] | Potency [13] | Potency [14] | Potency [15] | Potency [16] | Potency [17]

N#C/C=C/c1ccccc1
inactive: outcome [1] | Potency [2] | Potency [3] | Potency [4] | Potency [5] | Potency [6] | Potency [7] | Potency [8] | Potency [9] | max response [10] -0.121% | Potency [11] | Potency [12] | Potency [13] | Potency [14] | Potency [15] | Potency [16] | Potency [17]

CCN
inactive: outcome [1] | Potency [2] | Potency [3] | Potency [4] | Potency [5] | Potency [6] | Potency [7] | Potency [8] | Potency [9] | max response [10] 19.6% | Potency [11] | Potency [13] | Potency [14] | Potency [15] | Potency [16] | Potency [17]

CCCCCCCCCCCCBr
inactive: outcome [1] | Potency [2] | Potency [3] | Potency [4] | Potency [6] | Potency [7] | Potency [8] | Potency [9] | max response [10] -12.1% | Potency [11] | Potency [12] | Potency [18] | Potency [13] | Potency [14] | Potency [15] | Potency [17]

Clc1ccc(Oc2ccccc2)cc1
inactive: outcome [1] | Potency [2] | Potency [3] | Potency [4] | Potency [6] | Potency [8] | Potency [9] | max response [10] -29.2% | Potency [18] | Potency [13] | Potency [14] | Potency [15] | Potency [17]

CC(C)CCCCCOC(=O)c1ccccc1C(=O)OCCCCCC(C)C
inactive: outcome [1] | Potency [2] | Potency [3] | Potency [4] | Potency [5] | Potency [6] | Potency [7] | Potency [8] | Potency [9] | max response [10] -3.2% | Potency [11] | Potency [12] | Potency [13] | Potency [14] | Potency [15] | Potency [16] | Potency [17]

BrCBr
inactive: outcome [1] | Potency [2] | Potency [3] | Potency [4] | Potency [5] | Potency [6] | Potency [7] | Potency [8] | Potency [9] | Potency [11] | Potency [12] | Potency [18] | Potency [13] | Potency [15] | Potency [16] | Potency [17]

N#Cc1ccc(O)cc1
inactive: outcome [1] | Potency [2] | Potency [3] | Potency [4] | Potency [5] | Potency [6] | Potency [7] | Potency [8] | Potency [9] | max response [10] -7.33% | Potency [11] | Potency [18] | Potency [13] | Potency [14] | Potency [15] | Potency [16] | Potency [17]
